{"source": "PubChem BioAssay (EPA / NIEHS)", "note": "Inconclusive results are not listed. The source made the active and inactive calls. The calls were made as follows: active = hit-call score of the fitted dose curve at least 0.9, where 1 is the maximum; inconclusive = response in the unintended direction; inactive = score below 0.9.", "data": [{"target": "Nucleoli Translocation, AR (gene 367) (UniProt P10275)", "sequence (P10275 whole entry, looked up)": "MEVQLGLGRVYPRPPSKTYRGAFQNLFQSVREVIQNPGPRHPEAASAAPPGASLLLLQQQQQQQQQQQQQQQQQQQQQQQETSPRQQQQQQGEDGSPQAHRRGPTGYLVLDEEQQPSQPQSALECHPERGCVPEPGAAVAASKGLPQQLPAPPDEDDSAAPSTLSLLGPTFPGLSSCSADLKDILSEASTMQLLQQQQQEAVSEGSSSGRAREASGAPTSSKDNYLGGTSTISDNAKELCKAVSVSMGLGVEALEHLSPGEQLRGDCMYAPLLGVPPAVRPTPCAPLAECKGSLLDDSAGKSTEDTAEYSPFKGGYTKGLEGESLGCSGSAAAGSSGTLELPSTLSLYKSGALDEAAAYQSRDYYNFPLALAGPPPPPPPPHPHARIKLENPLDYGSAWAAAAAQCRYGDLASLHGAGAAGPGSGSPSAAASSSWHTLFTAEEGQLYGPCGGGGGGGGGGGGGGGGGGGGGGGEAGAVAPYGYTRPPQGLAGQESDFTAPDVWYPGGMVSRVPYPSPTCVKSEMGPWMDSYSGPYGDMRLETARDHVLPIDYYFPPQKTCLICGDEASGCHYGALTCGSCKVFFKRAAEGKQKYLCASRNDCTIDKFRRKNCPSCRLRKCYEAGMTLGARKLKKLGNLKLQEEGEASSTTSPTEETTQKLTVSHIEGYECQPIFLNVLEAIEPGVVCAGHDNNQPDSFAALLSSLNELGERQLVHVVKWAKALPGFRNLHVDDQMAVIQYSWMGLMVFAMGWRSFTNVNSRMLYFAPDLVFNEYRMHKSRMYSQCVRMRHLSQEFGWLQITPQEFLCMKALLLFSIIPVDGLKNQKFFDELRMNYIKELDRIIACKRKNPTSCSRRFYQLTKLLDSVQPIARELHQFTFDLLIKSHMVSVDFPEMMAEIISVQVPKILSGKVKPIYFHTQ", "test": "UPITT_HCI_U2OS_AR_TIF2_Nucleoli_Antagonist: University of Pittsburgh U2OS Androgen Receptor-Transcriptional Intermediary Factor 2 (AR-TIF2) Antagonism High Content Imaging Assay for Nucleoli Translocation (AID 2283997)", "summary_of_the_method": "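Antagonism is read as loss of nucleolar AR-RFP signal relative to DHT, imaged in U2OS cells also carrying GFP-TIF2. Compounds screened at 20 uM final, 0.2% DMSO; primary actives retested in triplicate.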", "values": [{"smiles": "CC(O)COc1ccccc1", "note": "(centres undefined)", "outcome": "inactive"}, {"smiles": "CC(=O)Nc1ccc(O)cc1", "outcome": "inactive"}, {"smiles": "CN(Cc1cnc2nc(N)nc(N)c2n1)c1ccc(C(=O)N[C@@H](CCC(=O)O)C(=O)O)cc1", "outcome": "inactive"}, {"smiles": "COc1cc([N+](=O)[O-])ccc1N", "outcome": "inactive"}, {"smiles": "Cc1cc(C(=C2C=CC(=Nc3ccc(S(=O)(=O)O)cc3)C=C2)c2ccc(Nc3ccc(S(=O)(=O)O)cc3)cc2)cc(S(=O)(=O)O)c1N", "outcome": "inactive"}, {"smiles": "CCCCCCCCCC=CCC1CC(=O)OC1=O", "note": "(centres undefined)", "outcome": "inactive"}, {"smiles": "CCCCCCC(C)(C)C(=O)O", "outcome": "inactive"}, {"smiles": "O=C(c1ccccc1)c1ccccc1", "outcome": "inactive"}, {"smiles": "CC1COCc2cc3c(cc21)C(C)(C)C(C)C3(C)C", "note": "(centres undefined)", "AC50": "9.92 µM (active)"}, {"smiles": "CN(C)CCOC(c1ccccc1)c1ccccc1", "outcome": "inactive"}, {"smiles": "NC(=NCCCCCCN=C(N)/N=C(\\N)Nc1ccc(Cl)cc1)/N=C(\\N)Nc1ccc(Cl)cc1", "AC50": "16.5 µM (active)"}, {"smiles": "CCCCCc1ccc(O)cc1", "AC50": "31.9 µM (active)"}, {"smiles": "CC(C)[C@@H]1CC[C@@H](C)C[C@H]1O", "outcome": "inactive"}, {"smiles": "O=C(NCc1ncc(C(F)(F)F)cc1Cl)c1c(Cl)cccc1Cl", "outcome": "inactive"}, {"smiles": "CCCCCCc1ccc(N)cc1", "outcome": "inactive"}]}, {"target": "Nucleoli Translocation, AR (gene 367) (UniProt P10275)", "test": "UPITT_HCI_U2OS_AR_TIF2_Nucleoli_Agonist: University of Pittsburgh U2OS Androgen Receptor-Transcriptional Intermediary Factor 2 (AR-TIF2) Agonism High Content Imaging Assay for Nucleoli Translocation (AID 2283998)", "summary_of_the_method": "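Readout is red (AR-RFP) fluorescence localized to nucleoli, measured by high-content imaging and analysed for increase relative to DMSO. Compound series spanned 0.195 to 50 uM final in 0.5% DMSO.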", "values": [{"smiles": "CC(O)COc1ccccc1", "note": "(centres undefined)", "outcome": "inactive"}, {"smiles": "CN(Cc1cnc2nc(N)nc(N)c2n1)c1ccc(C(=O)N[C@@H](CCC(=O)O)C(=O)O)cc1", "outcome": "inactive"}, {"smiles": "CCCCc1ccc2ccccc2c1S(=O)(=O)O", "outcome": "inactive"}, {"smiles": "CCCCCCC(C)(C)C(=O)O", "outcome": "inactive"}, {"smiles": "O=C(c1ccccc1)c1ccccc1", "outcome": "inactive"}, {"smiles": "CN(C)CCOC(c1ccccc1)c1ccccc1", "outcome": "inactive"}, {"smiles": "NC(=NCCCCCCN=C(N)/N=C(\\N)Nc1ccc(Cl)cc1)/N=C(\\N)Nc1ccc(Cl)cc1", "outcome": "inactive"}, {"smiles": "CCCCCc1ccc(O)cc1", "AC50": "39.1 µM (active)"}, {"smiles": "CC(C)[C@@H]1CC[C@@H](C)C[C@H]1O", "outcome": "inactive"}, {"smiles": "O=C(NCc1ncc(C(F)(F)F)cc1Cl)c1c(Cl)cccc1Cl", "outcome": "inactive"}, {"smiles": "CCCCCCc1ccc(N)cc1", "outcome": "inactive"}]}, {"target": "Ratio of Nucleoli Translocation and Cytoplasm, AR (gene 367) (UniProt P10275)", "sequence (P10275 whole entry, looked up)": "as above", "test": "UPITT_HCI_U2OS_AR_TIF2_Nucleoli_Cytoplasm_Ratio_Agonist: University of Pittsburgh U2OS Androgen Receptor-Transcriptional Intermediary Factor 2 (AR-TIF2) Agonism High Content Imaging Assay for Ratio of Nucleoli Translocation and Cytoplasm (AID 2284000);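 also: hits raise the red nucleolar to cytoplasm ratio above vehicle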", "summary_of_the_method": "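Compounds tested at 20 uM final in primary screen (0.2% DMSO) and 0.195-50 uM final in dose-response (0.5% DMSO). Imaging of human U2OS cells bearing RFP-AR and GFP-TIF2; endpoint is nucleoli/cytoplasm red signal ratio, positive direction relative to DMSO.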", "values": [{"smiles": "CC(O)COc1ccccc1", "note": "(centres undefined)", "outcome": "inactive"}, {"smiles": "CN(Cc1cnc2nc(N)nc(N)c2n1)c1ccc(C(=O)N[C@@H](CCC(=O)O)C(=O)O)cc1", "outcome": "inactive"}, {"smiles": "COc1cc([N+](=O)[O-])ccc1N", "outcome": "inactive"}, {"smiles": "CCCCc1ccc2ccccc2c1S(=O)(=O)O", "outcome": "inactive"}, {"smiles": "Cc1cc(C(=C2C=CC(=Nc3ccc(S(=O)(=O)O)cc3)C=C2)c2ccc(Nc3ccc(S(=O)(=O)O)cc3)cc2)cc(S(=O)(=O)O)c1N", "outcome": "inactive"}, {"smiles": "CCCCCCCCCC=CCC1CC(=O)OC1=O", "note": "(centres undefined)", "outcome": "inactive"}, {"smiles": "CCCCCCC(C)(C)C(=O)O", "outcome": "inactive"}, {"smiles": "O=C(c1ccccc1)c1ccccc1", "outcome": "inactive"}, {"smiles": "CN(C)CCOC(c1ccccc1)c1ccccc1", "outcome": "inactive"}, {"smiles": "NC(=NCCCCCCN=C(N)/N=C(\\N)Nc1ccc(Cl)cc1)/N=C(\\N)Nc1ccc(Cl)cc1", "outcome": "inactive"}, {"smiles": "CCCCCc1ccc(O)cc1", "outcome": "inactive"}, {"smiles": "O=C(NCc1ncc(C(F)(F)F)cc1Cl)c1c(Cl)cccc1Cl", "outcome": "inactive"}, {"smiles": "CCCCCCc1ccc(N)cc1", "AC50": "78.4 µM (active)"}]}]}
